Results as given in the supplement of paper PMC11732987, “Enantioselective OTUD7B fragment discovery through chemoproteomics screening and high-throughput optimisation” (Communications Chemistry, 2025).

Experiments:
Experiment in all cases: log2 ratio of Biotin-Ahx-Ub-VS probe labelling (fragment/DMSO); higher = less target engagement (more negative = stronger competition), active = hit call of the paper (q ≤ 0.05, log2 ratio ≤ -1)
Settings in all cases: compound concentration: 200 uM; treatment time: 3 h
USP19 = molecular target: T1, USP19 (UniProt O94966)
T1 sequence (whole entry): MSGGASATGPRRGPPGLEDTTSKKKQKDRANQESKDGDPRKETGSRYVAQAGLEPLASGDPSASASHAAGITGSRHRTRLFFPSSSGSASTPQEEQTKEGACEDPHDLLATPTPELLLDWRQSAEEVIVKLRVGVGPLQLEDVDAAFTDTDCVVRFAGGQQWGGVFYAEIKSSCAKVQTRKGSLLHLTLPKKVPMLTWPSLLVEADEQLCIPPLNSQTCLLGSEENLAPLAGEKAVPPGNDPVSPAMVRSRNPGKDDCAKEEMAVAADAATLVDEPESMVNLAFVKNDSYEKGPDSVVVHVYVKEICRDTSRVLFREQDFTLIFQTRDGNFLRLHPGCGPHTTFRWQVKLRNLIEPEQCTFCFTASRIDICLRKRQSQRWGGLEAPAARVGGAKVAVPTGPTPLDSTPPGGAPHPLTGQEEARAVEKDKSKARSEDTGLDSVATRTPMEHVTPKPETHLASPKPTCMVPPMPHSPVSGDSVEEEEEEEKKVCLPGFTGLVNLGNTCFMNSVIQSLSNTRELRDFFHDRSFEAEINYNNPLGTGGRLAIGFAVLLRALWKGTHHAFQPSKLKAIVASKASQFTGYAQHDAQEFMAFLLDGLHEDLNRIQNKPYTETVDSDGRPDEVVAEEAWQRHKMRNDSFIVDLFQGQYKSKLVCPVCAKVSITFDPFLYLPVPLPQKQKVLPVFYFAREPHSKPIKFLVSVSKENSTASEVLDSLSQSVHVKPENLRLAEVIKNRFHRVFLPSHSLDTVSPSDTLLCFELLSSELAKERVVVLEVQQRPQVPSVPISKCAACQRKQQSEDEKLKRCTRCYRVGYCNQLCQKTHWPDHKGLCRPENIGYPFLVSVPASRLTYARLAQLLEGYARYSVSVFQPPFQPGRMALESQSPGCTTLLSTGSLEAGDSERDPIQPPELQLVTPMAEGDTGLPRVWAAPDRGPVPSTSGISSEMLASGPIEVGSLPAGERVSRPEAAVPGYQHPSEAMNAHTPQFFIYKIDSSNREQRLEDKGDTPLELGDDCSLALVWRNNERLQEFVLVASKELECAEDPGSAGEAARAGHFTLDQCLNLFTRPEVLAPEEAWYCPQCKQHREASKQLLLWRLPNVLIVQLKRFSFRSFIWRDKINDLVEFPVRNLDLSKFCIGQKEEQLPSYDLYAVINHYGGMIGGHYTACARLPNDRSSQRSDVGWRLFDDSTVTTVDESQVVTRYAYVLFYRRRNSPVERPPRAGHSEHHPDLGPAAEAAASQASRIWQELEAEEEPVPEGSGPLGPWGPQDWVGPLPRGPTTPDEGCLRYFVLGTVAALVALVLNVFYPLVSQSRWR
Outline: (§1)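 Fragment (200 µM) or vehicle was incubated for 3 h with triplicate HEK293T lysate samples of 495 µg, which were then treated with Biotin-Ahx-Ub-VS at 0.5 µM final for 1 h. Labelled DUBs were enriched on NeutrAvidin, digested with LysC and trypsin, and analysed by diaPASEF LC-MS/MS. Values are average log2 fragment/vehicle ratios from an unpaired t-test on global-median-normalised Spectronaut label-free quantities, using proteins with ≥2 unique peptides.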

USP22 = molecular target: T2, USP22 (UniProt Q9UPT9)
T2 sequence (whole entry): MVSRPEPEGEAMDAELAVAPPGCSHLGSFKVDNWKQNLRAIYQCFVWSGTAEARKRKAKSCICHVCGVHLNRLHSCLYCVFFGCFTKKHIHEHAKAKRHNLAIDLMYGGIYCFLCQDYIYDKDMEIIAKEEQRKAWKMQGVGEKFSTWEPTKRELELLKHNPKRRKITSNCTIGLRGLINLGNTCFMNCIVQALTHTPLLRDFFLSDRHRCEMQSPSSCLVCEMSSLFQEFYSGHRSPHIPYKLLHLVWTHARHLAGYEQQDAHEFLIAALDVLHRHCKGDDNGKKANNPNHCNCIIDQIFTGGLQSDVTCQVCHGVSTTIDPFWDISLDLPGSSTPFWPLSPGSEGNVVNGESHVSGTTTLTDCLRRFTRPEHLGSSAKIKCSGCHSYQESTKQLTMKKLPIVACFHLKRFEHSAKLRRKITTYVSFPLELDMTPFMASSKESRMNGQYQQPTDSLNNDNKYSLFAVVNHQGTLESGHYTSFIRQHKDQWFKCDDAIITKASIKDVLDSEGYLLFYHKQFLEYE
Outline: as §1

USP24 = USP24 (UniProt Q9UPU5)
Outline: as §1

USP25 = molecular target: T3, USP25 (UniProt Q9UHP3)
T3 sequence (whole entry): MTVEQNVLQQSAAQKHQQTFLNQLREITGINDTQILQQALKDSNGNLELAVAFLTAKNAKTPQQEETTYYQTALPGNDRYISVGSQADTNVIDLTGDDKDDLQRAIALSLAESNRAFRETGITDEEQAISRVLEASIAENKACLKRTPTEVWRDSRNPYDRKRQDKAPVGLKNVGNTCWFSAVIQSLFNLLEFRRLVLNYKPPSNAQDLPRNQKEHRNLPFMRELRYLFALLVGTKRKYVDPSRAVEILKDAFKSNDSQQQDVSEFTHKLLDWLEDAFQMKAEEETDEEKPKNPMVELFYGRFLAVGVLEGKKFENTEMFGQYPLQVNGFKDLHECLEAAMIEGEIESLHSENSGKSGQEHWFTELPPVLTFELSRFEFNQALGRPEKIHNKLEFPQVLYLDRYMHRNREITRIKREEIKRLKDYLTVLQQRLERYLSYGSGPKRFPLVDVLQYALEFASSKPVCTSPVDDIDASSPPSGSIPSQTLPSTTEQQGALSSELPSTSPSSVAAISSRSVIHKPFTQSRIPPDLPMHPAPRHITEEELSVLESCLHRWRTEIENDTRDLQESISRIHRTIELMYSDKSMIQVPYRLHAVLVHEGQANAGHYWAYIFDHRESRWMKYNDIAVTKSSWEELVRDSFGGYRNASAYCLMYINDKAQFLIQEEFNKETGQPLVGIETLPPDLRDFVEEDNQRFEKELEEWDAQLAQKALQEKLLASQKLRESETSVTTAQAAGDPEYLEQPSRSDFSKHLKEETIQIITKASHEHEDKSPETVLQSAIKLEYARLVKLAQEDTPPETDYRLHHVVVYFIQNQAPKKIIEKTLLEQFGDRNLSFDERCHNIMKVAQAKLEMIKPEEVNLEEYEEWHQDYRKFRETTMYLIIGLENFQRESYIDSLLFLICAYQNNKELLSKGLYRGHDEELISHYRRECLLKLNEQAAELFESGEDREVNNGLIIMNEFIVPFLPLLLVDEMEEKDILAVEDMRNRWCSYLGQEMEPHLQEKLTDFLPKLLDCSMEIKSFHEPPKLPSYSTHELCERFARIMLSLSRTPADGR
Outline: as §1

USP28 = molecular target: T4, USP28 (UniProt Q96RU2)
T4 sequence (whole entry): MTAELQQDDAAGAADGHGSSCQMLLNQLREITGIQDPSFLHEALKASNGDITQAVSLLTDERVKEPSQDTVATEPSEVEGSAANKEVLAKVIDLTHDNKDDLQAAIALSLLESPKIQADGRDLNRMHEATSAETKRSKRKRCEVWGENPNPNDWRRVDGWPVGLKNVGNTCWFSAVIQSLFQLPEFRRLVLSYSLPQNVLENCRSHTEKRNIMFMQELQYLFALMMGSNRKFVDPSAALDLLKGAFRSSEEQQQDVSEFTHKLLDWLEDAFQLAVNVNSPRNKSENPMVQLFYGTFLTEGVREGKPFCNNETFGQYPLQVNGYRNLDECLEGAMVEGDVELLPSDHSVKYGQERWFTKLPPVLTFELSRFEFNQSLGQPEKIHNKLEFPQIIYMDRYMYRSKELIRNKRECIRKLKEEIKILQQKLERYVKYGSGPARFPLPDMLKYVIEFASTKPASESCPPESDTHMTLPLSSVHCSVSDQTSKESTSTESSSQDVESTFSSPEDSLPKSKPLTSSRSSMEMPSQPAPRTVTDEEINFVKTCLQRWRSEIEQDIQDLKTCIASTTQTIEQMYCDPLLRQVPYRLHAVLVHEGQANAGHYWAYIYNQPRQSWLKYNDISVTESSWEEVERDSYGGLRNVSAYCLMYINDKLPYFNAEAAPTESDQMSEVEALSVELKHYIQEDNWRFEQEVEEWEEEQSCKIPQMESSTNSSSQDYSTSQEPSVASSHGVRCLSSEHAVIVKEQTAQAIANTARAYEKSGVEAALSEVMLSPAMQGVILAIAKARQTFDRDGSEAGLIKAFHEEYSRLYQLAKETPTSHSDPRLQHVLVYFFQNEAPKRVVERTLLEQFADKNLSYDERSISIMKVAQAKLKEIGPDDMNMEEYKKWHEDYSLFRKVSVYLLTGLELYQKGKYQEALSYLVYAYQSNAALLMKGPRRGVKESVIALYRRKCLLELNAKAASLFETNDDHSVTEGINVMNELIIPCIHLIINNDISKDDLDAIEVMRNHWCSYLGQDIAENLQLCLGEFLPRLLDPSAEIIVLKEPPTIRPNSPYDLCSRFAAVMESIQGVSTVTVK
Outline: as §1

Measured: log2 ratio of Biotin-Ahx-Ub-VS probe labelling

Chain of USP24 (Q9UPU5 whole entry): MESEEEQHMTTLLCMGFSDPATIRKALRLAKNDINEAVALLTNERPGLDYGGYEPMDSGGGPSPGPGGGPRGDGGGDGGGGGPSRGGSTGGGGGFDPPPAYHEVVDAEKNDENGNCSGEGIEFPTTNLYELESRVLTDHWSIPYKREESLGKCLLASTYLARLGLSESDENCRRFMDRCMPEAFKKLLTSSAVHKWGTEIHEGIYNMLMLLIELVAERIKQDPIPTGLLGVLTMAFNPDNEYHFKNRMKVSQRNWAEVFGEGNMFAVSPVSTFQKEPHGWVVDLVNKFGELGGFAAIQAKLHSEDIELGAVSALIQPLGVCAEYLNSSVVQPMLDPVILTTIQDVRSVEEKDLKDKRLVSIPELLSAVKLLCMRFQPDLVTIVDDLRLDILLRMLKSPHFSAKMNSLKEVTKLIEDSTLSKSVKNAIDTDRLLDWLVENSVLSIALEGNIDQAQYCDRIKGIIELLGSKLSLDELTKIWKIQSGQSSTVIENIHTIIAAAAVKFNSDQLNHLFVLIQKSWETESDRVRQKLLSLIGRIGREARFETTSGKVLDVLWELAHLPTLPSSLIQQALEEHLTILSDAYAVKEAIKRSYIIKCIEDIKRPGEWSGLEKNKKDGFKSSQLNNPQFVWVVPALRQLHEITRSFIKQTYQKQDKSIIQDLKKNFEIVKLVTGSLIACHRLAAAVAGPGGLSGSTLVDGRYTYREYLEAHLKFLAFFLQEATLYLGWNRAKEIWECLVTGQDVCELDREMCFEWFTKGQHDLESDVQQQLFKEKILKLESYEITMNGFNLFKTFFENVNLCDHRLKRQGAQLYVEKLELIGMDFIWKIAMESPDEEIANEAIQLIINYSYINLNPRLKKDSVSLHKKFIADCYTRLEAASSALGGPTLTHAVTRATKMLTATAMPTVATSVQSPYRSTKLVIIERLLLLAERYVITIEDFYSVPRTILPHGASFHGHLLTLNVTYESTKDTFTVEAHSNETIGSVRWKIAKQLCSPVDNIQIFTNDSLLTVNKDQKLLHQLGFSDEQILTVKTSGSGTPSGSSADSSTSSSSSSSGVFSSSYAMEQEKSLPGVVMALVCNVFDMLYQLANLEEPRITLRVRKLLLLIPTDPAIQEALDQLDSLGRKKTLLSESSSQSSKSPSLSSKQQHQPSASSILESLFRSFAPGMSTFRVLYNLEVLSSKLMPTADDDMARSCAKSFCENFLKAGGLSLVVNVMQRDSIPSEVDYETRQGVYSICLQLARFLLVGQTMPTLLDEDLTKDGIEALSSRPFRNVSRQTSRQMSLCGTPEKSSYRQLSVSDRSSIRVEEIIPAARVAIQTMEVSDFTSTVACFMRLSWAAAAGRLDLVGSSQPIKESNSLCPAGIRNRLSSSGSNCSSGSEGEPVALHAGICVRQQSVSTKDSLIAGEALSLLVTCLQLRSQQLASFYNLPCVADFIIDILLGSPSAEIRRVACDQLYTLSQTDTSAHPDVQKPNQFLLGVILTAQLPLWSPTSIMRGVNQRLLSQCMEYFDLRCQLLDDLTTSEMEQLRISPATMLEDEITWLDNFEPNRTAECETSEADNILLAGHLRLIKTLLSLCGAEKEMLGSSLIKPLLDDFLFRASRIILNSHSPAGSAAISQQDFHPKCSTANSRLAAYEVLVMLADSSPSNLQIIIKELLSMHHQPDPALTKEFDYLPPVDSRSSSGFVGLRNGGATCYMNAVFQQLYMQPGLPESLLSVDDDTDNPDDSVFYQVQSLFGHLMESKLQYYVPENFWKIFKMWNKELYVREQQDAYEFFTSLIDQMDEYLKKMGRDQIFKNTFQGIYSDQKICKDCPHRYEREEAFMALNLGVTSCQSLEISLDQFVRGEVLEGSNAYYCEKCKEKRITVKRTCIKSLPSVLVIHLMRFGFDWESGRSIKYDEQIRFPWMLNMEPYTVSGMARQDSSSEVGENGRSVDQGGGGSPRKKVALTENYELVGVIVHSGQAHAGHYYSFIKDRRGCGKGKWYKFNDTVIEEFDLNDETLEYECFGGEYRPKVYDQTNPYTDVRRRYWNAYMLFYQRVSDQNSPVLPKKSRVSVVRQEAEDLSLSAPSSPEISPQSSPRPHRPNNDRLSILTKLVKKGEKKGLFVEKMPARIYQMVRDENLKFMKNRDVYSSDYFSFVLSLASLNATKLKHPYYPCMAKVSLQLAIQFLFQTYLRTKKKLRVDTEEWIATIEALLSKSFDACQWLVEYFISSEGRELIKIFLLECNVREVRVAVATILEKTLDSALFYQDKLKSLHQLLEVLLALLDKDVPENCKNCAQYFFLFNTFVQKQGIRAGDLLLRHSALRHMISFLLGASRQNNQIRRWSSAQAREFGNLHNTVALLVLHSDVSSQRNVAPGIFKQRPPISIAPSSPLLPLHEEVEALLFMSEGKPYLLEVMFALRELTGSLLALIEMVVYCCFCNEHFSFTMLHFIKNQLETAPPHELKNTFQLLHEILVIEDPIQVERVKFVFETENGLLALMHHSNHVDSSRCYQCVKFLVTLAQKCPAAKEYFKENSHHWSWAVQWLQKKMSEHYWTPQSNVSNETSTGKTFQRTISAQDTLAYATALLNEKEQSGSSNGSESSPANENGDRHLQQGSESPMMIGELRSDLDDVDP

Cc1cccc(N(CCC#N)C(=O)CCl)c1C
inactive: USP19 0.16 | USP22 -0.11 | USP24 -0.0767 | USP25 0.00615 | USP28 -0.253
